Legend:
Assay in all cases: DAPPL (digital affinity profiling via proximity ligation, sequencing); 10 mM Tris-HCl pH 7.5, 50 mM NaCl, 1 mM DTT, 4% glycerol, room temperature, 30 min; GST-TFs on glutathione beads, 16-mer random dsDNA library, 0.1% formaldehyde crosslink after washing; high values mean tight binding
FLI1 = target: T1, FLI1 (Homo sapiens, UniProt Q01543 1-452); details: protein: recombinant; tags: N-terminal GST; dsDNA, one strand shown
T1 sequence: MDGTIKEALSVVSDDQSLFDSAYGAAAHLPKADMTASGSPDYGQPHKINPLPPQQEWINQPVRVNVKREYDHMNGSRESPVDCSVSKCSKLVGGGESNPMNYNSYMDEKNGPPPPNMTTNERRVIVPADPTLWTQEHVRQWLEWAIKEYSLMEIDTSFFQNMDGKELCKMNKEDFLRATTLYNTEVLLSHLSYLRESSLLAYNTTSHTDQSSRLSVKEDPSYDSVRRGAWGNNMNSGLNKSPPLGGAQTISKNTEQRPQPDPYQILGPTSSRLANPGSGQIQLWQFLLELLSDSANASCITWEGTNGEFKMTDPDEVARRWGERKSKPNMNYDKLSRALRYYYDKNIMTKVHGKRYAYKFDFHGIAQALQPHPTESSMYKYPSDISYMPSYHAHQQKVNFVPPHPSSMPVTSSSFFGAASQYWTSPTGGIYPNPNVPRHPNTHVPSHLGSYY
Method in brief: (§1)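 Human transcription factors carrying a GST fusion were produced in yeast, bound to glutathione beads, tagged with DNA barcodes and pooled together with a tag-only sample. Each pool was held with 200 nmole of a random double-stranded 16-mer DNA library in Tris/NaCl/DTT/glycerol buffer for 30 min at room temperature, then washed, crosslinked in 0.1% formaldehyde, proximity-ligated with BsaI/T4 ligase (1 h, 37 °C), PCR-amplified and sequenced on an Illumina NextSeq500. Binding signal is the read frequency of each hexamer for a given factor divided by its frequency in the tag-only sample.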

ELK1 = target: T2, ELK1 (Homo sapiens, UniProt P19419 1-428); details: protein: recombinant; tags: N-terminal GST; dsDNA, one strand shown
T2 sequence: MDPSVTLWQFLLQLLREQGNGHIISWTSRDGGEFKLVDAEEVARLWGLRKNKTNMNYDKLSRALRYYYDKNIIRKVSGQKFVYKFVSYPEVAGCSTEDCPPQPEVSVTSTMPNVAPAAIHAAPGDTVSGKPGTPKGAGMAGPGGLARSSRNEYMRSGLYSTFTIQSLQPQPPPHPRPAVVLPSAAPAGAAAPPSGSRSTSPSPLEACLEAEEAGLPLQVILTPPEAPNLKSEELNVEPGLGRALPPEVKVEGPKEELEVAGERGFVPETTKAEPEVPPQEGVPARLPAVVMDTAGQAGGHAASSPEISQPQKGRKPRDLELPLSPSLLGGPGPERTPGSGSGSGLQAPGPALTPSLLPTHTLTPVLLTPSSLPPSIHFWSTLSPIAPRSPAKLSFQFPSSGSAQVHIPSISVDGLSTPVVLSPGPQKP
Method in brief: as §1

GABPA = target: T3, GABPA (Homo sapiens, UniProt Q06546 1-454); details: protein: recombinant; tags: N-terminal GST; dsDNA, one strand shown
T3 sequence: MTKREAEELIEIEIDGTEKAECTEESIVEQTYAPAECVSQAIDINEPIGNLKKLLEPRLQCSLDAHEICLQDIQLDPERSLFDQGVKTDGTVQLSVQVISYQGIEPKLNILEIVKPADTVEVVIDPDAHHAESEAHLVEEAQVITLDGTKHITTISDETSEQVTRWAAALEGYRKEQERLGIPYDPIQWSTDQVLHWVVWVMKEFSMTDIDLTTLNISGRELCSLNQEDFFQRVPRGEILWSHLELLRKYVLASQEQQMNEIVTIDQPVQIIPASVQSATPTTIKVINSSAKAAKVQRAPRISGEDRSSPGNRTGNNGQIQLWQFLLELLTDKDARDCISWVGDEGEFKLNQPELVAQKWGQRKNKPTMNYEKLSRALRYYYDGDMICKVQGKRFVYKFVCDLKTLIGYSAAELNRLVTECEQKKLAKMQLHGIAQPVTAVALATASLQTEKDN
Method in brief: as §1

ERG = target: T4, ERG (Homo sapiens, UniProt P11308 1-479); details: protein: recombinant; tags: N-terminal GST; dsDNA, one strand shown
T4 sequence: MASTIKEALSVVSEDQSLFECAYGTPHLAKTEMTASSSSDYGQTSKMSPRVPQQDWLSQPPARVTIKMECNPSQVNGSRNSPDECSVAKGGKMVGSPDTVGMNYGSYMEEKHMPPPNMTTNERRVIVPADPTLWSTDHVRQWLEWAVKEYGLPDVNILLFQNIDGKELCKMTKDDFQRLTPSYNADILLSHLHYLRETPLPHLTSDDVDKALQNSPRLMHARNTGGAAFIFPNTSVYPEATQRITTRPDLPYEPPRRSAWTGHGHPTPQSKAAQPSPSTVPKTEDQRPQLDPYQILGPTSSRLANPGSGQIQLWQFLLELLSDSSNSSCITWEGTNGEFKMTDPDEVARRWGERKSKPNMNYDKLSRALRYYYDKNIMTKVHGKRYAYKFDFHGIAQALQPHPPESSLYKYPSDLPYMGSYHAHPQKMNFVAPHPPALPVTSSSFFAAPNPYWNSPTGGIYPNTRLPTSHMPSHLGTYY
Method in brief: as §1

ELF1 = ELF1 (Homo sapiens, UniProt P32519 1-619); details: protein: recombinant; tags: N-terminal GST; dsDNA, one strand shown
Method in brief: as §1

EHF = target: T5, EHF (Homo sapiens, UniProt Q9NZC4 1-300); details: protein: recombinant; tags: N-terminal GST; dsDNA, one strand shown
T5 sequence: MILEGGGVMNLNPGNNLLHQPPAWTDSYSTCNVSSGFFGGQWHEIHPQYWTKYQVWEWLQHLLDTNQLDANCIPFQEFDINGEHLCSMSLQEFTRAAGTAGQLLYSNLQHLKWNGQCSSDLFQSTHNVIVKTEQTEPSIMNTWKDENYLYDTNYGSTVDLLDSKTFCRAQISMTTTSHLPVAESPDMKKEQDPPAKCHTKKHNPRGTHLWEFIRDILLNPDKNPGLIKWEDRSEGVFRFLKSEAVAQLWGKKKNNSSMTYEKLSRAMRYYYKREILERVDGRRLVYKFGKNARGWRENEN
Method in brief: as §1

SPI1 = SPI1 (Homo sapiens, UniProt P17947 1-270); details: protein: recombinant; tags: N-terminal GST; dsDNA, one strand shown
Method in brief: as §1

SPIB = SPIB (Homo sapiens, UniProt Q01892 1-262); details: protein: recombinant; tags: N-terminal GST; dsDNA, one strand shown
Method in brief: as §1

ELK3 = target: T6, ELK3 (Homo sapiens, UniProt P41970 1-407); details: protein: recombinant; tags: N-terminal GST; dsDNA, one strand shown
T6 sequence: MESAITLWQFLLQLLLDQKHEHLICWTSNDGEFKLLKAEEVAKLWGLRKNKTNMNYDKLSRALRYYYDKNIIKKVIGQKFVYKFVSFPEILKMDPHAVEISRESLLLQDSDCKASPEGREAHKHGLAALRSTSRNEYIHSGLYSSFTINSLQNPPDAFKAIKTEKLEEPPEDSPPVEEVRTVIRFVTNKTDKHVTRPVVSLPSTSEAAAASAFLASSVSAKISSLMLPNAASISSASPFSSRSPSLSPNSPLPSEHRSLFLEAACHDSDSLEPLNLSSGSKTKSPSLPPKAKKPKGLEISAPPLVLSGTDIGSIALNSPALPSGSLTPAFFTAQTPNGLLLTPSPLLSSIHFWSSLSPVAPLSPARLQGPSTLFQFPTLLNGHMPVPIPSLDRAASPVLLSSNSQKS
Method in brief: as §1

FEV = target: T7, FEV (Homo sapiens, UniProt Q99581 1-238); details: protein: recombinant; tags: N-terminal GST; dsDNA, one strand shown
T7 sequence: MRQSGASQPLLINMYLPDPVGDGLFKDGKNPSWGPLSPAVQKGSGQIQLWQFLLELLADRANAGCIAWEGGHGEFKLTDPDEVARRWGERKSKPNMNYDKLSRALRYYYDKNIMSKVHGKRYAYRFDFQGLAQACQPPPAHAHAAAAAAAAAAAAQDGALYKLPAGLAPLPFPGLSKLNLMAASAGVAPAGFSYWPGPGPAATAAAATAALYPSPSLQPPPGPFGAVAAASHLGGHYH
Method in brief: as §1

ETV5 = ETV5 (Homo sapiens, UniProt P41161 1-510); details: protein: recombinant; tags: N-terminal GST; dsDNA, one strand shown
Method in brief: as §1

HSF1 = HSF1 (Homo sapiens, UniProt Q00613 1-529); details: protein: recombinant; tags: N-terminal GST; chain copies: 3; dsDNA, one strand shown
Method in brief: as §1

SPIC = target: T8, SPIC (Homo sapiens, UniProt Q8N5J4 1-248); details: protein: recombinant; tags: N-terminal GST; dsDNA, one strand shown
T8 sequence: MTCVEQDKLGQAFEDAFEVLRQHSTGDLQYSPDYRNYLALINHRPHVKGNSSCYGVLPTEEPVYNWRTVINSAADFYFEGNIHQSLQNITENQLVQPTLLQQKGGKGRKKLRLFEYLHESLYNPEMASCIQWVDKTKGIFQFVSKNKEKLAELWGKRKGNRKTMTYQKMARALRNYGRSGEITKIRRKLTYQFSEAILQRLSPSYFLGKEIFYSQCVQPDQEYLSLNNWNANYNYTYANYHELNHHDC
Method in brief: as §1

ELF4 = ELF4 (Homo sapiens, UniProt Q99607 1-663); details: protein: recombinant; tags: N-terminal GST; dsDNA, one strand shown
Method in brief: as §1

ELK4 = target: T9, ELK4 (Homo sapiens, UniProt P28324-2 1-405); details: protein: recombinant; tags: N-terminal GST; dsDNA, one strand shown
T9 sequence: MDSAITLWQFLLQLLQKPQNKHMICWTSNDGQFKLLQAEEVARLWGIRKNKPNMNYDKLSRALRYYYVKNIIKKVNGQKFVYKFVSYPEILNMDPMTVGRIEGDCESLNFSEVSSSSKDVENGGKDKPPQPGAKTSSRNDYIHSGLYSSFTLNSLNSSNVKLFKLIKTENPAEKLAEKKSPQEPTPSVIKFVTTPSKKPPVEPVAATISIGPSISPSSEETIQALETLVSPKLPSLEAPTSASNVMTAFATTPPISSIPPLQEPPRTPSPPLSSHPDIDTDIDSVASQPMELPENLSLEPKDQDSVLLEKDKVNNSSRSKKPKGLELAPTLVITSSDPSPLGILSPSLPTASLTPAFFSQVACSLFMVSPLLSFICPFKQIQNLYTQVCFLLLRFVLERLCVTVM
Method in brief: as §1

ETV2 = target: T10, ETV2 (Homo sapiens, UniProt O00321 1-342); details: protein: recombinant; tags: N-terminal GST; dsDNA, one strand shown
T10 sequence: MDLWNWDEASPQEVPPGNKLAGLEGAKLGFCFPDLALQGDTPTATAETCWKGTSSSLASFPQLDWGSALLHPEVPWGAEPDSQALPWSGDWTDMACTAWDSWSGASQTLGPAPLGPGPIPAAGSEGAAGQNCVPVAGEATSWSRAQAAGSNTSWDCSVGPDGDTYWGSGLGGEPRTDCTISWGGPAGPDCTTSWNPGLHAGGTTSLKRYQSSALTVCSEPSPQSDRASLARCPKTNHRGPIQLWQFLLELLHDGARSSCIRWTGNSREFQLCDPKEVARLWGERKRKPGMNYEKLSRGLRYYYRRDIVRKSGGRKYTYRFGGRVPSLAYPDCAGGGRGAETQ
Method in brief: as §1

ELF3 = target: T11, ELF3 (Homo sapiens, UniProt P78545 1-371); details: protein: recombinant; tags: N-terminal GST; dsDNA, one strand shown
T11 sequence: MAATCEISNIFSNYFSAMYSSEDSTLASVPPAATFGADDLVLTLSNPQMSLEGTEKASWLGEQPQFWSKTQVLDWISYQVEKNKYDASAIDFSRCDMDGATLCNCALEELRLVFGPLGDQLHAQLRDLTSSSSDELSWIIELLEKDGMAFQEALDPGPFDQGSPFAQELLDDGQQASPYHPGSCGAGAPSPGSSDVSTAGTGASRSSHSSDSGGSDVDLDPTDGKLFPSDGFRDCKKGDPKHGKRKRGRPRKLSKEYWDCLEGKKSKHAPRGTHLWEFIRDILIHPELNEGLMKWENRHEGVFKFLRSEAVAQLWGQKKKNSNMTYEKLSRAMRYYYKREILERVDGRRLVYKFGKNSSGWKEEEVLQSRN
Method in brief: as §1

ETV1 = ETV1 (Homo sapiens, UniProt P50549 1-477); details: protein: recombinant; tags: N-terminal GST; dsDNA, one strand shown
Method in brief: as §1

HSF1, sequence (Q00613 whole entry): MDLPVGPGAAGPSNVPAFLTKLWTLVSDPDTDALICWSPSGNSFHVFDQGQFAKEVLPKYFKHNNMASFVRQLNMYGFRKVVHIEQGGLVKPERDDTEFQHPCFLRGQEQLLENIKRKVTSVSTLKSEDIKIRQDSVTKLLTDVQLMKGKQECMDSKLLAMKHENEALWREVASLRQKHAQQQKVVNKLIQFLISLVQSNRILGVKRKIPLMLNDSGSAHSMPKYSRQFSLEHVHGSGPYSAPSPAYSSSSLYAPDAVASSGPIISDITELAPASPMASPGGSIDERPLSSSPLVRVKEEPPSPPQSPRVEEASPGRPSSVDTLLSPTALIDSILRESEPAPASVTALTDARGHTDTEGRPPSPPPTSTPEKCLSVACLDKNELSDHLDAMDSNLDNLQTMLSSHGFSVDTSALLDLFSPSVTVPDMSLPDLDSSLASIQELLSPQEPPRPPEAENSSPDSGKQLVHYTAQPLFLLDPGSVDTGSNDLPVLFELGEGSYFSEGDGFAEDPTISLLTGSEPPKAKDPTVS
ETV1, sequence (P50549 whole entry): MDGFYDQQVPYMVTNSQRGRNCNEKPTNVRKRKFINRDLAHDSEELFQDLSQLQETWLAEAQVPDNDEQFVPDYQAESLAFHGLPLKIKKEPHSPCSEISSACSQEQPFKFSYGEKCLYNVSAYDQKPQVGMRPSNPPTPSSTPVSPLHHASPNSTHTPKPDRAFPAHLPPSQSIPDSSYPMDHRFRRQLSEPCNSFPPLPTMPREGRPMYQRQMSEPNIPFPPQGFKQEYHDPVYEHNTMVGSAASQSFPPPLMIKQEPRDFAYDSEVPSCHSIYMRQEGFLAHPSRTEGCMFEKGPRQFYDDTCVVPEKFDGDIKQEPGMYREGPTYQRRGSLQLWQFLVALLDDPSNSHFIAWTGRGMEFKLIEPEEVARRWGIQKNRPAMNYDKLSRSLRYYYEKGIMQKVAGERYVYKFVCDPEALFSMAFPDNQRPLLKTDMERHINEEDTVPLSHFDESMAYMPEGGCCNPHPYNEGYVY
ELF1, sequence (P32519 whole entry): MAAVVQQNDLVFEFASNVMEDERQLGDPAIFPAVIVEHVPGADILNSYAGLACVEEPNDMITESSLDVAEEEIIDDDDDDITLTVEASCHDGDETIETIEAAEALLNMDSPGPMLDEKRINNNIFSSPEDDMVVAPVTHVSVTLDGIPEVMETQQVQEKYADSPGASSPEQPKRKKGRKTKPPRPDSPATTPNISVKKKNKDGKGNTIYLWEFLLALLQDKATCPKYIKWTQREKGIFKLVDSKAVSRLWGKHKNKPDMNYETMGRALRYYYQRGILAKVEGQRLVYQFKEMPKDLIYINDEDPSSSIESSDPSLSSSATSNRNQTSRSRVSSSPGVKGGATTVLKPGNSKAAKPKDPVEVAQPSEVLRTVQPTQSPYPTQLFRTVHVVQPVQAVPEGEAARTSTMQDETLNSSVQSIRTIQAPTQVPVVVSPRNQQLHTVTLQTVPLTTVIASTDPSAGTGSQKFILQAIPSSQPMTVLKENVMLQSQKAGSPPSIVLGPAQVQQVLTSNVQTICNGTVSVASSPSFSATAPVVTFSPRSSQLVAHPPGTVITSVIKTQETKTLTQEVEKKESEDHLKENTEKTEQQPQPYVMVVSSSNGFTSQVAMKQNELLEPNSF
ELF4, sequence (Q99607 whole entry): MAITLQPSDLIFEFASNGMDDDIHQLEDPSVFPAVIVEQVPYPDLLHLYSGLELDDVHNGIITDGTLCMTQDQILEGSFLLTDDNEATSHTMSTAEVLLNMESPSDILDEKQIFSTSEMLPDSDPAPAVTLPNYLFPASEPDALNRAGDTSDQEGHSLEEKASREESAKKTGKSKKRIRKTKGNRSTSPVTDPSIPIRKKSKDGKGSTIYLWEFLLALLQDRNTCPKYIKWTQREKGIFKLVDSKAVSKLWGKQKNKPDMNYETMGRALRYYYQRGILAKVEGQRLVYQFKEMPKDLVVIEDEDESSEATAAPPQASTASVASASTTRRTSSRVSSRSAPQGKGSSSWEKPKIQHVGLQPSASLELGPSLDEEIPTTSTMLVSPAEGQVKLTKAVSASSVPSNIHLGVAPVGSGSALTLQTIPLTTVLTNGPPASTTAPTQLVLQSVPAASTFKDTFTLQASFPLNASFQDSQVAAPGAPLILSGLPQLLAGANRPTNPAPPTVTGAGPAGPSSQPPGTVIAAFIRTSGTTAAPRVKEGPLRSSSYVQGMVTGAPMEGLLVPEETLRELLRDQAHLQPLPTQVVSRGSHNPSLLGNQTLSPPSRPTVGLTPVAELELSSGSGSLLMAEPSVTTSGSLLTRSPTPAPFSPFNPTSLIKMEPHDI
ETV5, sequence (P41161 whole entry): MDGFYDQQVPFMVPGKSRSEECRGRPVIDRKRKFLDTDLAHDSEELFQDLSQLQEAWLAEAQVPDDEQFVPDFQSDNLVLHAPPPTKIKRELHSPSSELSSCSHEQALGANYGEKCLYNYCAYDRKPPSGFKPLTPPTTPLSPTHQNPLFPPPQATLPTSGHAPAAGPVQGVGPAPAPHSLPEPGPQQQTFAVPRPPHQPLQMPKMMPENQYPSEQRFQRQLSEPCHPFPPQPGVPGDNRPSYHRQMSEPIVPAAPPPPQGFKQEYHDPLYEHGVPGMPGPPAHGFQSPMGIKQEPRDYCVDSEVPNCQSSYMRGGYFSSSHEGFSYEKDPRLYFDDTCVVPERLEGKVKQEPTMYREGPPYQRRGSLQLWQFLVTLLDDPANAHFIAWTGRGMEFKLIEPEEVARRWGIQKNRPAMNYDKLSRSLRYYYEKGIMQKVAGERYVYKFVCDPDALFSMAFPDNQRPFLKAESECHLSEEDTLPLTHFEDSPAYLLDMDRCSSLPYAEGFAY
SPIB, sequence (Q01892 whole entry): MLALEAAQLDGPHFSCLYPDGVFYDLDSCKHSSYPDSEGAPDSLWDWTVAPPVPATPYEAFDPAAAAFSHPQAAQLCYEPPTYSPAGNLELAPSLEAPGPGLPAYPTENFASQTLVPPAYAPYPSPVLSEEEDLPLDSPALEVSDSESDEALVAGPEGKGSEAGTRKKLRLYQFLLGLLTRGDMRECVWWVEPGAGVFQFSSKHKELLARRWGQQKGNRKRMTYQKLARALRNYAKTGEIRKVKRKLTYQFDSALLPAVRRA

Sequence: CGTACA
- binding signal (FLI1): 1.18 fold enrichment (6-mer frequency, TF over GST control)
- binding signal (ELK1): 1.19 fold enrichment (6-mer frequency, TF over GST control)
- binding signal (GABPA): 1.17 fold enrichment (6-mer frequency, TF over GST control)
- binding signal (ERG): 1.17 fold enrichment (6-mer frequency, TF over GST control)
- binding signal (ELF1): 1.26 fold enrichment (6-mer frequency, TF over GST control)
- binding signal (EHF): 1.16 fold enrichment (6-mer frequency, TF over GST control)
- binding signal (SPI1): 1.12 fold enrichment (6-mer frequency, TF over GST control)
- binding signal (SPIB): 1.1 fold enrichment (6-mer frequency, TF over GST control)
- binding signal (ELK3): 1.16 fold enrichment (6-mer frequency, TF over GST control)
- binding signal (FEV): 1.2 fold enrichment (6-mer frequency, TF over GST control)
- binding signal (ETV5): 1.22 fold enrichment (6-mer frequency, TF over GST control)
- binding signal (HSF1): 1.02 fold enrichment (6-mer frequency, TF over GST control)
- binding signal (SPIC): 1.31 fold enrichment (6-mer frequency, TF over GST control)
- binding signal (ELF4): 1.2 fold enrichment (6-mer frequency, TF over GST control)
- binding signal (ELK4): 1.24 fold enrichment (6-mer frequency, TF over GST control)
- binding signal (ETV2): 1.36 fold enrichment (6-mer frequency, TF over GST control)
- binding signal (ELF3): 1.27 fold enrichment (6-mer frequency, TF over GST control)
- binding signal (ETV1): 1.13 fold enrichment (6-mer frequency, TF over GST control)

Source: publication PMC7862700, “An all-to-all approach to the identification of sequence-specific readers for epigenetic DNA modifications on cytosine”
